# Where “and” joins values, the source holds several entries; their conditions need not be identical. Identical values can stand only once. Results filed as inconclusive are left out. More than one record can exist for a structure, and the calls need not agree. Calls of active or inactive are those of the source. How the source made its calls, unless noted: active means hit-call score of the fitted dose curve at least 0.9, where 1 is the maximum; inconclusive means response in the unintended direction; inactive means score below 0.9.
# Tests used:
# [1] = target: Bile acid receptor (Homo sapiens) (UniProt Q96RI1); experiment: ATG_FXR_TRANS: Attagene TRANS-FACTORIAL HepG2 Assay for Farnesoid X Receptor (FXR) (AID 2282979); conditions: HepG2 Attagene TRANS FXR-GAL4 reporter transcription;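 further: hits raise reporter mRNA above DMSO so AC50 marks FXR activation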
# How it was run: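 Reporter transcripts from transfected HepG2 cells were measured 24 h after dosing, using RT-PCR with capillary electrophoresis of 6-FAM-labelled fragments. The read-out reflects activity of exogenous FXR-Gal4 chimera on GAL4-UAS units, with induction relative to DMSO.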
# [2] = ATG_M_32_TRANS: Attagene TRANS-FACTORIAL HepG2 Assay for M32 Transcription Factor (Internal Marker) (AID 2282984); conditions: HepG2 Attagene TRANS M32 internal marker reporter;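 on outcome: transcript level of a background control reporter unit measured by RT-PCR and capillary electrophoresis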
# How it was run: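 HepG2 cells transiently transfected with multiple GAL4-UAS reporter transcription units, dosed for 24 hours; reporter mRNA quantified by RT-PCR, 6-FAM primer extension, HpaI digestion and capillary electrophoresis. Gain-of-signal fitted versus DMSO baseline; internal background-control marker.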
# [3] = target: Transcriptional activator Myb (Homo sapiens) (UniProt P10242); experiment: ATG_Myb_CIS: Attagene CIS-FACTORIAL HepG2 Assay for human Myeloblastosis (Myb) Proto-Oncogene Transcription Factor (AID 2282986; active means hit-call score of the fitted dose curve at least 0.9, where 1 is the maximum; inactive means score below 0.9); conditions: HepG2 Attagene CIS-FACTORIAL Myb reporter transcription; actives raise or lower the signal
# How it was run: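 HepG2 cells were transiently transfected with cis-regulated multiple reporter transcription units reflecting endogenous Myb activity, then exposed to compound for 24 hours. Reporter mRNA was measured by RT-PCR with capillary electrophoresis; bidirectional fitting versus DMSO baseline.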
# [4] = target: Nuclear respiratory factor 1 (Homo sapiens) (UniProt Q16656); experiment: ATG_NRF1_CIS: Attagene CIS-FACTORIAL HepG2 Assay for human Nuclear Respiratory Factor 1 (NRF1) Orphan Gene (AID 2282987; active means hit-call score of the fitted dose curve at least 0.9, where 1 is the maximum; inactive means score below 0.9); conditions: HepG2 NRF1 cis-element reporter, Attagene multiplex; actives raise or lower the signal
# How it was run: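 HepG2 cells transiently transfected with multiple reporter transcription units under cis-regulatory promoter control, so endogenous transcription-factor activity is read. After 24 h compound exposure, reporter mRNA quantified by RT-PCR, fluorescent labelling, HpaI digestion and capillary electrophoresis; bidirectional fitting versus DMSO.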
# [5] = target: Oxysterols receptor LXR-alpha (Homo sapiens) (UniProt Q13133); experiment: ATG_LXRa_TRANS: Attagene TRANS-FACTORIAL HepG2 Assay for human Liver X Receptor alpha (LXRa) (AID 2282980); conditions: HepG2 Attagene TRANS reporter, LXRa transactivation
# How it was run: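 Chemical-induced reporter mRNA measured by RT-PCR with fluorescent labelling and capillary electrophoresis after 24 h dosing of transiently transfected HepG2 cells expressing exogenous NR-Gal4 chimeras; increases scored against DMSO baseline.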
# [6] = target: Oxysterols receptor LXR-beta (Homo sapiens) (UniProt P55055); experiment: ATG_LXRb_TRANS: Attagene TRANS-FACTORIAL HepG2 Assay for human Liver X Receptor beta (LXRb) (AID 2282981); conditions: HepG2 Attagene TRANS GAL4-LXRb reporter, mRNA
# How it was run: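 HepG2 cells transiently transfected with multiple reporter transcription units carrying chimeric NR-Gal4 proteins acting on GAL4-UAS reporters; compound exposure 24 h. Reporter mRNA quantified by RT-PCR, 6-FAM labelling, HpaI digestion and capillary electrophoresis; gain of signal versus DMSO.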
# [7] = target: Hepatocyte nuclear factor 4-alpha (Homo sapiens) (UniProt P41235); experiment: ATG_HNF4a_TRANS: Attagene TRANS-FACTORIAL HepG2 Assay for human Hepatocyte Nuclear Factor 4 alpha (HNF4a) (AID 2282982); conditions: HepG2 HNF4a transactivation reporter, mRNA readout
# How it was run: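 HepG2 cells transiently transfected with multiplexed GAL4-UAS reporter units responsive to chimeric NR-GAL4 proteins; compound exposure 24 h. Reporter mRNA quantified by RT-PCR, 6-FAM labelling, HpaI digestion and capillary electrophoresis; gain of signal versus DMSO baseline.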
# [8] = ATG_M_06_TRANS: Attagene TRANS-FACTORIAL HepG2 Assay for M06 Transcription Factor (Internal Marker) (AID 2282983); conditions: HepG2 Attagene TRANS M06 internal marker reporter;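 on AC50: potency for rise in reporter mRNA above DMSO baseline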;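 on outcome: reporter transcript level by RT-PCR then capillary electrophoresis fluorescence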
# How it was run: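 Cells: HepG2, transient multi-reporter transfection. Exposure: 24 h. Detection: RT-PCR, 6-FAM labelling, HpaI digestion (2 h, 37 °C), capillary electrophoresis. Baseline: DMSO.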
# [9] = target: Nuclear receptor subfamily 4 group A member 2 (Homo sapiens) (UniProt P43354); experiment: ATG_NURR1_TRANS: Attagene TRANS-FACTORIAL HepG2 Assay for human Nuclear Receptor Related Protein 1 (NURR1) (AID 2282985); conditions: HepG2 Attagene TRANS reporter, mRNA readout
# How it was run: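 HepG2 cells transiently transfected with GAL4-UAS reporter units and chimeric NR-Gal4 constructs; chemical exposure 24 h. Reporter mRNA quantified by RT-PCR, fluorescent labelling and capillary electrophoresis; gain of signal fitted relative to DMSO baseline.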
# [10] = ATG_M_61_TRANS: Attagene TRANS-FACTORIAL HepG2 Assay for M61 Transcription Factor (Internal Marker) (AID 2282988; active means hit-call score of the fitted dose curve at least 0.9, where 1 is the maximum; inactive means score below 0.9); conditions: HepG2 Attagene TRANS M61 internal marker reporter
# Description: ATG_TRANS is a cell-based, multiplexed-readout assay that uses HepG2, a human liver cell line, with measurements taken at 24 hours after chemical dosing in a 24-well plate.ATG_M_61_TRANS is one of 30 assay component(s) measured or calculated from the ATG_TRANS assay. It is designed to make measurements of mRNA induction, a form of inducible reporter, as detected with fluorescence intensity signals by Reverse transcription polymerase chain reaction (RT-PCR) and Capillary electrophoresis technology.Data from the assay component ATG_M_61_TRANS was analyzed into 1 assay endpoint. This assay endpoint, ATG_M_61_TRANS, was analyzed in the positive analysis fitting direction relative to DMSO as the negative control and baseline of activity. […] Furthermore, this assay endpoint can be referred to as a secondary readout, because this assay has produced multiple assay endpoints where this one serves a background control function. […]
# Human liver HepG2 cells are transiently transfected with multiple reporter transcription units (MRTUs) in 6-well plates using FuGene 6 reagent (Roche; 3 ml FuGene/1 mg DNA). […] A major difference between the CIS and TRANS system is that in CIS activities of endogenous TFs are measured, whereas the TRANS assay evaluates changes in activities of exogenous, chimeric NR-Gal4 proteins. […]
# Chain of Nuclear respiratory factor 1 (Homo sapiens) (Q16656 whole entry, looked up): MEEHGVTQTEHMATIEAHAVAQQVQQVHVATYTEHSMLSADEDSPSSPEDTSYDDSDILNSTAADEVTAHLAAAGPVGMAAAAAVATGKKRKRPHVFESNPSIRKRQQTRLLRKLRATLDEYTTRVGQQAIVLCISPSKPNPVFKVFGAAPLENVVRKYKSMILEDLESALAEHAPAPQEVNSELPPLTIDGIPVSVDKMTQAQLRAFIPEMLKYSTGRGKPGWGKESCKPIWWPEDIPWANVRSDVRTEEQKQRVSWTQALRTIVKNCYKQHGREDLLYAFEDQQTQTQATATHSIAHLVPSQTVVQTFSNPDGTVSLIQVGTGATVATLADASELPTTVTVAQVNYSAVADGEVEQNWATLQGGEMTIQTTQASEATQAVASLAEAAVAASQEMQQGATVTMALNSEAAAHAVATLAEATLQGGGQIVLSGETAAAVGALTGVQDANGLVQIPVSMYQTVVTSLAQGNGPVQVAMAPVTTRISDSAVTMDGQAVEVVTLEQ
# Chain of Transcriptional activator Myb (Homo sapiens) (P10242 whole entry, looked up): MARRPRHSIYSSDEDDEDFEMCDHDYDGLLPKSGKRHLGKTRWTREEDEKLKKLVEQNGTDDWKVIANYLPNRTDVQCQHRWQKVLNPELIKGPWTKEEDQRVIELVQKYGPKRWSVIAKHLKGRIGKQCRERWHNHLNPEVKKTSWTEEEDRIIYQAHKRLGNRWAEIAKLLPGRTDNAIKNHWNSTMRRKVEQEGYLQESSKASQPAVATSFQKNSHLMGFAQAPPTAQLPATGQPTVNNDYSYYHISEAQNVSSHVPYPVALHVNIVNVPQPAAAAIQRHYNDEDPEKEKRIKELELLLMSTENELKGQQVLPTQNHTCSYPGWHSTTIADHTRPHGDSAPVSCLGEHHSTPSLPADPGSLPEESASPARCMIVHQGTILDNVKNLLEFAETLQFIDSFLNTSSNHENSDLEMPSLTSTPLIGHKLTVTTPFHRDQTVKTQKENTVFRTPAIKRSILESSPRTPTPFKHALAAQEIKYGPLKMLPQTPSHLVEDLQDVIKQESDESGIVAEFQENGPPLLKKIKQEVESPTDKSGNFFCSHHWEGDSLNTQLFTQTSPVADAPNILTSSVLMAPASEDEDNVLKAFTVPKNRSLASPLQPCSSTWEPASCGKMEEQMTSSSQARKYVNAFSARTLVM
# Chain of Oxysterols receptor LXR-beta (Homo sapiens) (P55055 whole entry, looked up, the tested form may be a part): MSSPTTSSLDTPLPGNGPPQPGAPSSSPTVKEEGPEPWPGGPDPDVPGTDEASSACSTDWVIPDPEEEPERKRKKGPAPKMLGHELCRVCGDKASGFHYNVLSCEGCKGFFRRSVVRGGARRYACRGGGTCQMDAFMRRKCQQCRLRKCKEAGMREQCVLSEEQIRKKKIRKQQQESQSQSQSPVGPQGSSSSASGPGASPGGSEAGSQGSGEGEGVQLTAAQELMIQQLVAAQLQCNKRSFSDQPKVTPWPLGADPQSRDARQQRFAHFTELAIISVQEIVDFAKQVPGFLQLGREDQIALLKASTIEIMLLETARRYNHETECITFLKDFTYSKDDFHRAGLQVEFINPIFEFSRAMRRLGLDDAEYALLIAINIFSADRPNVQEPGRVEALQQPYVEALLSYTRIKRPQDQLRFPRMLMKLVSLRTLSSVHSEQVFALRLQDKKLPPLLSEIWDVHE
# Chain of Nuclear receptor subfamily 4 group A member 2 (Homo sapiens) (P43354 whole entry, looked up, the tested form may be a part): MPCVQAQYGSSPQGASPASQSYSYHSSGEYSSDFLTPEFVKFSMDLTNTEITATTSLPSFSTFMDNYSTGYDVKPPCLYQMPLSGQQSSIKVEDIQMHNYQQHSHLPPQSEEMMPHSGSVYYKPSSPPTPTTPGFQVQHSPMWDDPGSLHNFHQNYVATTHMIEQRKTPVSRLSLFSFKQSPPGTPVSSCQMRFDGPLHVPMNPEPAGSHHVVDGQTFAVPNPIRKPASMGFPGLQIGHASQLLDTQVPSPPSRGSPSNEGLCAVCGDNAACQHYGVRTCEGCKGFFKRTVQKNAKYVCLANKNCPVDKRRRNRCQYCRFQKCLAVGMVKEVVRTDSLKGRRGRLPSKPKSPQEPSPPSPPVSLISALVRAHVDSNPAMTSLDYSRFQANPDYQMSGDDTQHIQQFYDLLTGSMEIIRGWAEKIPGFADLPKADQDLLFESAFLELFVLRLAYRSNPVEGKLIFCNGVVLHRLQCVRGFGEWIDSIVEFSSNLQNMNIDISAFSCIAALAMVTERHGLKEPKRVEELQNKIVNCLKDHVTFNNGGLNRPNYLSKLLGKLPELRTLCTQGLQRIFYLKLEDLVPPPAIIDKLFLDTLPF
# Chain of Oxysterols receptor LXR-alpha (Homo sapiens) (Q13133 whole entry, looked up, the tested form may be a part): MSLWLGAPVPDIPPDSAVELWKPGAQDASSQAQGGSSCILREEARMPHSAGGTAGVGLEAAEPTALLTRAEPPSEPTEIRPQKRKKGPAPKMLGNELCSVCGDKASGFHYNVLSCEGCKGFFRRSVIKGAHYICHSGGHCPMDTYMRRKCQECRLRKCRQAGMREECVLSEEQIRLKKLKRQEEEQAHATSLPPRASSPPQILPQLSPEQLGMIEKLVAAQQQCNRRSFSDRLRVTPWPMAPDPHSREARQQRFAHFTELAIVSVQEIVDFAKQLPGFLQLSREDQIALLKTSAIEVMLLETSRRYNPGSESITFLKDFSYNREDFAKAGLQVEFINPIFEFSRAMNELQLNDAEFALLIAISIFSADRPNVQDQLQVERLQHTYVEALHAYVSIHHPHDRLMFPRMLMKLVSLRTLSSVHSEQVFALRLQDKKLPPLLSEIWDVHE
# Chain of Bile acid receptor (Homo sapiens) (Q96RI1 whole entry, looked up, the tested form may be a part): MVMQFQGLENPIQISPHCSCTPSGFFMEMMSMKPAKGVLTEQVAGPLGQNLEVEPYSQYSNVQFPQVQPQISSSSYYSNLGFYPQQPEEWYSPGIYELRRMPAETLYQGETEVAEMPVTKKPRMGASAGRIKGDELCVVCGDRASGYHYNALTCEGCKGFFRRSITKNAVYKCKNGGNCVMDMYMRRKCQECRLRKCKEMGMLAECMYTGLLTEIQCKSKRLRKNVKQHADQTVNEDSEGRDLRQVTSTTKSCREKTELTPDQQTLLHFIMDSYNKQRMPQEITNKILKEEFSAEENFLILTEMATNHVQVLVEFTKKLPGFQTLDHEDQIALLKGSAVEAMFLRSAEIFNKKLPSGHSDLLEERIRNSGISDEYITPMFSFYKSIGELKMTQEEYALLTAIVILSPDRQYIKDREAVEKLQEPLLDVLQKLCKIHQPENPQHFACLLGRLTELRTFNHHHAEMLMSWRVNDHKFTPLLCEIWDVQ
# Chain of Hepatocyte nuclear factor 4-alpha (Homo sapiens) (P41235 whole entry, looked up, the tested form may be a part): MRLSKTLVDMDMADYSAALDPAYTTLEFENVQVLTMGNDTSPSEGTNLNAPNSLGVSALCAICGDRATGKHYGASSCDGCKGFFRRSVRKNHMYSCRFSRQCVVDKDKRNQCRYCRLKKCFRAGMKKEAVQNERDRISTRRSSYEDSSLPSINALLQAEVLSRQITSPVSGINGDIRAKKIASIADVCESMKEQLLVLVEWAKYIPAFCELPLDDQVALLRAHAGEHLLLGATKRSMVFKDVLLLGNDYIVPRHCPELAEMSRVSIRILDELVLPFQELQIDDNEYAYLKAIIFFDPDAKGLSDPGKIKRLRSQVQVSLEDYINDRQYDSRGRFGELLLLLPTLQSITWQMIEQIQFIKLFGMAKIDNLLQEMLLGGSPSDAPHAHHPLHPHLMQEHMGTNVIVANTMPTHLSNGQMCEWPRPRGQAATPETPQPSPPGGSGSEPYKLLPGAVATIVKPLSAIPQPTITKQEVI
structure (smiles),measurement,setting,value
O=C(C=C(O)C(F)(F)F)C(F)(F)F,outcome,[1],inactive
same,outcome,[2],inactive
same,outcome,[3],inactive
same,outcome,[4],inactive
CCCC=O,outcome,[5],inactive
same,outcome,[6],inactive
same,outcome,[7],inactive
same,outcome,[8],inactive
same,outcome,[9],inactive
same,outcome,[3],inactive
same,outcome,[4],inactive
CCC(C)c1nccnc1OC (stereo not drawn),outcome,[5],inactive
same,outcome,[6],inactive
same,outcome,[8],inactive
same,outcome,[2],inactive
same,outcome,[3],inactive
same,outcome,[4],inactive
CC(C)(C)c1ccc(CCC=O)cc1,outcome,[1],inactive
same,outcome,[2],inactive
same,outcome,[9],inactive
same,outcome,[3],inactive
same,outcome,[4],inactive
FC(F)=C(F)C(F)(F)C(F)(F)C(F)(F)C(F)F,outcome,[1],inactive
same,outcome,[2],inactive
same,outcome,[3],inactive
same,outcome,[4],inactive
c1cnc2c(c1)ccc1cccnc12,outcome,[5],inactive
same,outcome,[6],inactive
same,outcome,[7],inactive
same,outcome,[9],inactive
same,outcome,[3],inactive
same,AC50,[4],4.62 µM (active) and 6.45 µM (active)
FC(F)(F)C1(F)C(F)(F)C(F)(F)C(F)(F)C1(F)F,outcome,[1],inactive
same,outcome,[2],inactive
same,outcome,[3],inactive
same,outcome,[4],inactive
CCCCCCCCCCCC(=O)O,outcome,[5],inactive
same,outcome,[6],inactive
same,outcome,[8],inactive
same,outcome,[2],inactive
same,outcome,[3],inactive
same,outcome,[4],inactive
COc1cccc(O)c1,outcome,[5],inactive
same,outcome,[8],inactive
same,outcome,[2],inactive
same,outcome,[9],inactive
same,outcome,[3],inactive
same,outcome,[4],inactive
CCCCCCCCCCCC[N+](C)(C)Cc1ccccc1,outcome,[5],inactive
same,outcome,[6],inactive
same,outcome,[7],inactive
same,outcome,[8],inactive
same,outcome,[2],inactive
same,outcome,[9],inactive
same,AC50,[3],11.1 µM (active)
same,outcome,[3],inactive
same,outcome,[4],inactive
NC(=NCCCCCCN=C(N)/N=C(\N)Nc1ccc(Cl)cc1)/N=C(\N)Nc1ccc(Cl)cc1,outcome,[5],inactive
same,AC50,[6],24.1 µM (active)
same,outcome,[6],inactive
same,AC50,[7],25.7 µM (active)
same,outcome,[7],inactive
same,AC50,[8],23.3 µM (active)
same,outcome,[8],inactive
same,outcome,[2],inactive
same,AC50,[3],18.3 µM (active) and 48.2 µM (active)
same,outcome,[3],inactive
same,AC50,[4],7.2 µM (active) and 38.6 µM (active)
same,outcome,[4],inactive
Cc1cc(=O)oc2cc(O)ccc12,outcome,[5],inactive
same,outcome,[8],inactive
same,outcome,[2],inactive
same,outcome,[3],inactive
same,outcome,[4],inactive
CC(C)(c1ccc(Oc2ccc(N)cc2)cc1)c1ccc(Oc2ccc(N)cc2)cc1,AC50,[5],3.21 µM (active)
same,outcome,[6],inactive
same,outcome,[7],inactive
same,outcome,[2],inactive
same,AC50,[9],7.23 µM (active)
same,outcome,[3],inactive
same,outcome,[4],inactive
FCOC(C(F)(F)F)C(F)(F)F,outcome,[1],inactive
same,outcome,[3],inactive
same,outcome,[4],inactive
NS(=O)(=O)O,outcome,[5],inactive
same,outcome,[6],inactive
same,outcome,[7],inactive
same,outcome,[2],inactive
same,outcome,[3],inactive
same,outcome,[4],inactive
CCCCC(CC)C(=O)O (stereo not drawn),outcome,[5],inactive
same,outcome,[7],inactive
same,outcome,[8],inactive
same,outcome,[2],inactive
same,outcome,[3],inactive
same,outcome,[4],inactive
CC(C)C=O,outcome,[5],inactive
same,outcome,[6],inactive
same,outcome,[7],inactive
same,outcome,[2],inactive
same,outcome,[9],inactive
same,outcome,[3],inactive
same,outcome,[4],inactive
CN(CCO)S(=O)(=O)C(F)(F)C(F)(F)C(F)(F)C(F)(F)C(F)(F)C(F)(F)C(F)(F)C(F)(F)F,outcome,[5],inactive
same,outcome,[7],inactive
same,outcome,[8],inactive
same,outcome,[9],inactive
same,outcome,[3],inactive
same,outcome,[4],inactive
O=C(O)C(=O)O,outcome,[5],inactive
same,outcome,[6],inactive
same,outcome,[7],inactive
same,outcome,[8],inactive
same,outcome,[2],inactive
same,outcome,[3],inactive
same,outcome,[4],inactive
Oc1cc2ccccc2cc1O,outcome,[5],inactive
same,outcome,[7],inactive
same,outcome,[3],inactive
same,outcome,[4],inactive
C[C@]12CC[C@@H]3c4ccc(O)cc4CC[C@H]3[C@@H]1CC[C@@H]2OC(=O)CCC1CCCC1,outcome,[5],inactive
same,outcome,[6],inactive
same,outcome,[8],inactive
same,outcome,[3],inactive
same,outcome,[4],inactive
COCC1CCC(CO)CC1 (stereo not drawn),outcome,[5],inactive
same,outcome,[6],inactive
same,outcome,[8],inactive
same,outcome,[3],inactive
same,outcome,[4],inactive
CN(C)CCOC(c1ccccc1)c1ccccc1,outcome,[5],inactive
same,outcome,[6],inactive
same,outcome,[8],inactive
same,outcome,[3],inactive
C[C@]12CC[C@@H]3c4ccc(O)cc4CC[C@H]3[C@@H]1C[C@@H](O)[C@@H]2O,outcome,[5],inactive
same,outcome,[7],inactive
same,outcome,[8],inactive
same,outcome,[2],inactive
same,outcome,[9],inactive
same,outcome,[3],inactive
same,outcome,[4],inactive
CCOC(=O)c1nc(C(Cl)(Cl)Cl)n(-c2ccc(Cl)cc2Cl)n1,outcome,[1],inactive
same,AC50,[2],100 µM (active)
same,AC50,[9],66 µM (active)
same,outcome,[3],inactive
same,outcome,[4],inactive
same,outcome,[10],inactive
O=C1OC2(c3ccccc31)c1cc(I)c(O)c(I)c1Oc1c2cc(I)c(O)c1I,outcome,[5],inactive
same,outcome,[6],inactive
same,outcome,[7],inactive
same,outcome,[2],inactive
same,outcome,[3],inactive
same,outcome,[4],inactive
C=C(c1ccc(C(=O)O)cc1)c1cc2c(cc1C)C(C)(C)CCC2(C)C,outcome,[5],inactive
same,outcome,[6],inactive
same,outcome,[8],inactive
same,outcome,[2],inactive
same,AC50,[3],31 µM (active)
same,outcome,[3],inactive
same,outcome,[4],inactive
O=c1cc(-c2ccccc2)oc2ccc3ccccc3c12,outcome,[5],inactive
same,outcome,[6],inactive
same,outcome,[7],inactive
same,outcome,[2],inactive
same,outcome,[9],inactive
same,outcome,[3],inactive
same,outcome,[4],inactive

# Source: PubChem BioAssay (EPA / NIEHS)
